# Mtb betalactam: beta-lactam sensitization of Mtb H37Rv | actives 0.27% (n = 330,000) | AID 434955 | inhibition, % at 25 µM | M. tuberculosis H37Rv growth with meropenem, percent inhibition; call rule not given here;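 also: growth measured after seven days incubation then overnight dye step; 0% = bacteria only wells and 100% = bacteria with antibiotic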
# GDH-TPI counter-1: inhibits GDH-TPI coupling enzymes, artifact for Mtb FBA screen. GDH-TPI coupled enzyme counterscreen, NADH absorbance. inhibition, % at 4.8 µM. actives 1.2% (n = 360,000); in the data active = inhibition above about 30%;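 also: 0% = DMSO wells and 100% = wells lacking the enzyme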
# MazF activator: increases E. coli MazEF RNase cleavage of RNA; FAM/BHQ RNA-DNA oligo cleavage fluorescence, 5 h; activation, % at 20 µM; actives 0.32% (n = 350,000); AID 504720; in the data active = activation above about 50%
# Target sequence (P0AE70 whole entry, looked up): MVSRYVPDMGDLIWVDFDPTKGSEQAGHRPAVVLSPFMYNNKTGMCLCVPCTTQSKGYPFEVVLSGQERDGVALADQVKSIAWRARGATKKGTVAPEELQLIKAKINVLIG
# CCHFV vOTU inh: CCHFV vOTU protease inhibition. actives 0.55% (n = 370,000). inhibition, % at 11.5 µM. Pep-AMC fluorescence. AID 651958; in the data active = inhibition above about 30%; also: 0% = vehicle wells with enzyme and 100% = no enzyme wells
# Mtb FBA inh: inhibits M. tuberculosis FBA enzyme; purified M. tuberculosis FBA, fluorescence read-out; inhibition, % at 1 µM; actives 2.3% (n = 360,000); AID 588726;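 also: 0% = vehicle and 100% = reference inhibitor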
# Mtb FBA inh conf: confirmation of M. tuberculosis fructose-bisphosphate aldolase inhibitors; shares compounds with Mtb FBA inh; purified M. tuberculosis FBA, fluorescence read-out; inhibition, % at 1 µM; actives 78% (n = 5,600); AID 651616;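 also: 0% = vehicle wells and 100% = reference inhibitor wells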
# GDH-TPI counter-2: GDH-TPI inhibition counter-screen for FBA inhibitors; GDH-TPI coupled enzyme counterscreen, fluorescence; inhibition, % at 1 µM; shares compounds with Mtb FBA inh; actives 81% (n = 5,600); AID 652141; in the data active = inhibition above about 10%
# * = called active by the depositor; . = not tested or not shown; + = active, no number. Rows were chosen to be rich in hits. Some 4% of all compounds tested hit in one or more screens of this group. Rule as the data show it, unless noted: active = inhibition above about 27%; inactive = the rest.
SMILES,Mtb betalactam,GDH-TPI counter-1,MazF activator,CCHFV vOTU inh,Mtb FBA inh,Mtb FBA inh conf,GDH-TPI counter-2
CCCCNC(=O)NS(=O)(=O)c1ccc(NC(=O)CSc2nnc(-c3ccc(Cl)cc3)n2N)cc1,.,.,.,7,.,.,.
COc1ccccc1-n1c(SCC(=O)N2CCOCC2)nc2ccccc2c1=O,3,1,7,8,0,.,.
COc1ccc(/C=C/c2ccncc2)cc1,12,22,7,0,2,.,.
COc1ccccc1-c1cc(C(=O)O)c2c(=O)n(C)c(=O)n(Cc3ccccc3)c2n1,-4,3,1,-7,38*,-3,-5
O=C(NNC(=O)c1nn(-c2ccc(F)cc2)ccc1=O)c1ccc(Cl)cc1,46,15,0,9,2,.,.
CC(=O)N1CCc2cc(S(=O)(=O)NC3CCN(C(=O)C(C)(C)C)CC3)ccc21,.,.,.,-2,.,.,.
c1ccn2cc(-c3ccc4c(c3)OCCO4)nc2c1,-3,7,5,-43,80*,91*,90*
Cc1cccc(C)c1NC(=O)CN(c1ccccn1)S(=O)(=O)c1ccccc1,-4,5,8,-12,18,.,.
CC(Oc1ccc2c3c(c(=O)oc2c1)CCCC3)C(=O)NCc1ccccn1 (stereo not given),44,12,-1,-9,79*,31*,16*
CC1(C(=O)NCc2ccc(Cl)cc2)CCN1C(=O)Cc1cccc2ccccc12 (stereo not given),.,0,.,10,2,.,.
CC(=O)CC[C@H]1CC[C@]2(CCCN(C(=O)c3ccccc3)C2)O1,.,.,.,4,.,.,.
Fc1ccccc1-c1nc2nc3ccccc3nc2n1CC1CCCO1 (stereo not given),-5,59*,-5,-32,60*,-2,-3
Cc1ccc(-c2cc(-c3ccccc3)cc(-c3ccccc3)[n+]2-c2ccc(C(=O)O)cc2)cc1,-3,26,7,-9,29*,49*,46*
Cc1cc2oc(=O)c(CC(=O)NCCCO)c(C)c2c2occ(C(C)(C)C)c12,18,10,1,-43,31*,57*,54*
CCN(CC(=O)NCc1cccs1)C(=O)/C=C/c1cc(OC)ccc1OC,-3,21,0,-64,37*,155*,115*
Cc1ccc2nc(-c3ccc4c(c3)OCCO4)cn2c1,15,13,6,-46,62*,195*,141*
C=CCc1cccc(CNc2cnc3ccccc3c2)c1O,-9,1,-3,-39,26,.,.
COc1ccc2c(c1)c1ncn(CCN3CCCC3)c(=O)c1n2C,2,-6,2,-50,89*,90*,74*
CCCCCCCCN1C(=O)[C@H](CC(=O)NCCCCc2ccccc2)C[C@@]2(C(=O)OCC)CCCC=C12,.,.,.,13,.,.,.
CCC(=O)Nc1ccc2c(c1)C(=O)N(C)[C@@H]1CC[C@@H](CC(=O)NCc3ccc(OC)cc3)O[C@H]1CO2,.,.,.,19,.,.,.
N#Cc1nc(-c2ccc([N+](=O)[O-])cc2)oc1N1CCCCC1,1,3,-16,5,-2,.,.
CCOC(=O)c1oc2nc(C)c3c(c2c1N)CC(C)(C)OC3,-8,1,3,-14,34*,100*,75*
CC(=O)O[C@H](COc1c2ccoc2cc2oc(=O)ccc12)C(C)(C)O,-1,12,1,-19,45*,0,-6
CSc1nc2c(c(=O)[nH]1)C(c1ccccc1)C1=C(CC(C)(C)CC1=O)N2 (stereo not given),0,6,7,-28,29*,68*,45*
COc1ccc2oc(C(=O)OCC(=O)NC(C)(C#N)C3CC3)c(C)c2c1 (stereo not given),0,7,1,-19,31*,21,24*
O=C(CSc1nc2ccccc2[nH]1)NN=Cc1ccccc1C(=O)O,.,.,.,1,.,.,.
O=C(COC(=O)c1ccccc1NCCO)NCC1CCCCC1,-4,7,9,-92,71*,100*,76*
COc1ccc2c(Cl)c(-c3nnc4n3CCCCC4)sc2c1,19,-6,0,-6,2,.,.
Cc1ccc(-c2nc3ncccc3o2)cc1NC(=O)C(C)C,-1,11,6,-1,55*,18,9
CC[C@@H](C)[C@H](NC(=O)Cc1c(C)c2c(cc(C)c3c(C)coc32)oc1=O)C(=O)O,3,8,-6,-48,64*,112*,94*

# Bioassay records from PubChem.
